# Results from PubChem BioAssay (EPA / NIEHS).
# Records with an inconclusive call do not appear. Calls of active or inactive are those of the source. Rule for the calls: active = hit-call score of the fitted dose curve at least 0.9, where 1 is the maximum; inconclusive = response in the unintended direction; inactive = score below 0.9.
# Assays:
# [1] = ATG_M_61_XSP1: Attagene TRANS-FACTORIAL Multi-Species (XSP1) HepG2 Assay for M61 Transcription Factor (Internal Marker) (AID 2283797)
# Experimental: (§1) ATG_XSP1_multi-species_TRANS is a cell-based, multiplexed assay created by modifying the existing Attagene TRANS-FACTORIAL system to include a panel of nuclear receptors from some or all the following species: human (Homo sapiens), mouse (Mus musculus), frog (Xenopus laevis), zebrafish (Danio rerio), chicken (Gallus gallus), and turtle (Chrysemys picta). The ECOTOX-FACTORIAL format uses HepG2, a human liver cell line, with measurements taken at 24 hours after chemical dosing in a 24-well plate. Xsp1 included 3 nM 6-alpha-fluorotestosterone to partially stimulate the androgen receptor.ATG_M_61_XSP1 is one of 29 assay components measured or calculated from the ATG_XSP1_multi-species_TRANS assay. It is designed to make measurements of mRNA induction, a form of inducible reporter, as detected with fluorescence intensity signals by Reverse transcription polymerase chain reaction (RT-PCR) and Capillary electrophoresis technology.This assay endpoint, ATG_M_61_XSP1, was analyzed in the positive analysis fitting direction relative to DMSO as the negative control and baseline of activity. Using a type of inducible reporter, measures of mRNA for gain-of-signal activity can be used to understand the background control at the transcription factor-level as they relate to the gene. Furthermore, this assay endpoint can be referred to as a secondary readout, because this assay has produced multiple assay endpoints where this one serves a background control function. To generalize the intended target to other relatable targets, this assay endpoint is annotated to the background measurement intended target family, where the subfamily is internal marker.
# Human liver HepG2 cells are transiently transfected with multiple reporter transcription units (MRTUs) in 6-well plates using FuGene 6 reagent (Roche; 3 ml FuGene/1 mg DNA). The MRTU constructs are regulated by a cis-regulating element (promoter). […] A major difference between the CIS and TRANS system is that in CIS activities of endogenous TFs are measured, whereas the TRANS assay evaluates changes in activities of exogenous, chimeric NR-Gal4 proteins. […] At the end of 24 hour incubation, total RNA was isolated using TriZol reagent (Invitrogen). The isolated RNA is then reverse-transcribed using oligo(dT) primer and Mo-MLV reverse transcriptase (Invitrogen) with DNAse I (Ambion) treatment for 30 min. The one-tenth of the produced cDNA was amplified by PCR using Taq DNA polymerase (Invitrogen) and two reporter sequence-specific primers. The PCR products were fluorescently labeled by primer extension with 6-arboxyfluorescein (6-FAM) 5'-labeled reporter sequence-specific primer (2 min at 95 C, 20 s at 68 C and 10 min at 72 C) and these products were digested with 5U of HpaI (New England Biolabs) for 2h at 37 C. The fragments were purified using Qiaquick PCR columns (Qiagen), analyzed on an ABI 3130xL genetic analyzer (Applied Biosystems) with peak positions identified by using a set of X-rhodamine (ROX)-labeled MapMarker1000 molecular weight standards (BioVentures). The raw capillary electrophoresis data was processed using Attagraph software (Attagene).
# [2] = ATG_M_32_XSP1: Attagene TRANS-FACTORIAL Multi-Species (XSP1) HepG2 Assay for M32 Transcription Factor (Internal Marker) (AID 2283799)
# Outline: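 Reporter transcripts from the M32 internal-control unit measured by RT-PCR, FAM labelling, HpaI digestion and capillary electrophoresis after 24 h compound exposure of transfected HepG2, 3 nM 6-alpha-fluorotestosterone included; DMSO baseline, positive-direction fit.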
# [3] = biological target: Peroxisome proliferator-activated receptor gamma (Homo sapiens) (UniProt P37231); assay: ATG_hPPARg_XSP1: Attagene TRANS-FACTORIAL Multi-Species (XSP1) HepG2 Assay for human Peroxisome Proliferator-activated Receptor gamma (PPARg) (AID 2283800)
# Peroxisome proliferator-activated receptor gamma (Homo sapiens), sequence (P37231 whole entry, looked up, the tested form may be a part): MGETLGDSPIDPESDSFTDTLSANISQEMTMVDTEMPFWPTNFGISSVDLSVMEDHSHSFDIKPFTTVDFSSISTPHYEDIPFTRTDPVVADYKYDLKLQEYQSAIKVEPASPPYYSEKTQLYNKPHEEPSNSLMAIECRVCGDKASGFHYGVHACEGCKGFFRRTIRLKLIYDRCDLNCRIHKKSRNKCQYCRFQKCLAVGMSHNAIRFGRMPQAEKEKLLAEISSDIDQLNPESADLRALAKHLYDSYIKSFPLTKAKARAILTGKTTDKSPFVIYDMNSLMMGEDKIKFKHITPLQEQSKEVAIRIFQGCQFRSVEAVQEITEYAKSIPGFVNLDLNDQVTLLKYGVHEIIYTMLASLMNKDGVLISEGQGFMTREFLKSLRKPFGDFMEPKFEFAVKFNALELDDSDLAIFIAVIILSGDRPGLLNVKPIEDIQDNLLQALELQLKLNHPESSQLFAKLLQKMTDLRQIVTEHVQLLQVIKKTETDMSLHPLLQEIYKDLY
# Outline: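 Reporter mRNA induction, measured by RT-PCR with capillary electrophoresis 24 h after dosing, scored as gain over DMSO. Transfected HepG2 cells express exogenous NR-Gal4 chimeras driving GAL4-UAS reporters; medium includes 3 nM 6-alpha-fluorotestosterone.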
# [4] = system: zebrafish Peroxisome Proliferator-activated Receptor gamma (PPARg), gene 557037; assay: ATG_zfPPARg_XSP1: Attagene TRANS-FACTORIAL Multi-Species (XSP1) HepG2 Assay for zebrafish Peroxisome Proliferator-activated Receptor gamma (PPARg) (AID 2283801)
# Outline: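 Trans-activation readout of chimeric zebrafish PPARg–GAL4 in transiently transfected human HepG2 cells, 24 h chemical exposure (medium includes 3 nM 6-alpha-fluorotestosterone). Reporter transcripts measured by RT-PCR and capillary electrophoresis, fitted as gain over DMSO.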
# [5] = biological target: mouse Peroxisome Proliferator-activated Receptor gamma (PPARg), Pparg (gene 19016) (UniProt P37238); assay: ATG_mPPARg_XSP1: Attagene TRANS-FACTORIAL Multi-Species (XSP1) HepG2 Assay for mouse Peroxisome Proliferator-activated Receptor gamma (PPARg) (AID 2283802)
# mouse Peroxisome Proliferator-activated Receptor gamma (PPARg), Pparg (gene 19016), sequence (P37238 whole entry, looked up, the tested form may be a part): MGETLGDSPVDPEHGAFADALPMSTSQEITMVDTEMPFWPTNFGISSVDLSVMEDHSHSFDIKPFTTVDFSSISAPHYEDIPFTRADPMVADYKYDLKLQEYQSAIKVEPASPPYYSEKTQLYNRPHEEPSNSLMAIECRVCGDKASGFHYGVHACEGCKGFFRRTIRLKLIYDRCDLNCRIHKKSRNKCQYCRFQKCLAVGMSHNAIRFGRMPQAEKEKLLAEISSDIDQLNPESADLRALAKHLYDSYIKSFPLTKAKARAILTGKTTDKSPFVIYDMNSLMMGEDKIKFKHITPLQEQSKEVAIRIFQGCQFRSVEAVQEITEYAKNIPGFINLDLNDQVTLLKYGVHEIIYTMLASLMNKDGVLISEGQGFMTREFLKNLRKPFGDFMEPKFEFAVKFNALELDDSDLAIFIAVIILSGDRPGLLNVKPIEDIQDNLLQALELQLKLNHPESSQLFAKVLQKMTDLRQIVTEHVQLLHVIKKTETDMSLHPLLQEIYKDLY
# Outline: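 Readout is reporter mRNA induction, measured by RT-PCR with 6-FAM labelling, HpaI digestion and capillary electrophoresis, 24 h post-dose relative to DMSO. Transient multi-reporter transfection of human HepG2 with mouse PPARg–GAL4 fusion; 3 nM 6-alpha-fluorotestosterone included.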
# [6] = biological target: Nuclear receptor subfamily 1 group I member 2 (Mus musculus) (UniProt O54915); assay: ATG_mPXR_XSP1: Attagene TRANS-FACTORIAL Multi-Species (XSP1) HepG2 Assay for mouse Pregnane X Receptor (PXR) (AID 2283803)
# Nuclear receptor subfamily 1 group I member 2 (Mus musculus), sequence (O54915 whole entry, looked up, the tested form may be a part): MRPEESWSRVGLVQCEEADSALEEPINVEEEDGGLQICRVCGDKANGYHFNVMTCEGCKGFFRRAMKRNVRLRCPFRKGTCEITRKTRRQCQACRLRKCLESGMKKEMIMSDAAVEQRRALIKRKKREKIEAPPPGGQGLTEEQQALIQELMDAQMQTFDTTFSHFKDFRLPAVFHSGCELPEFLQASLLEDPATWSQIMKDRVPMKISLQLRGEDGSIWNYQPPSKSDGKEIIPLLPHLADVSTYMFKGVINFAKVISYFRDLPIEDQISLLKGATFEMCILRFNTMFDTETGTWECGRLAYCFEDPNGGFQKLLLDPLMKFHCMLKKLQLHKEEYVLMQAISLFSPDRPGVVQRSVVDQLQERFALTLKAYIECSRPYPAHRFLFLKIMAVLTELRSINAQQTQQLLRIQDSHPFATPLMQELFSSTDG
# Outline: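 Transiently transfected HepG2 cells expressing a receptor-Gal4 chimera drive a GAL4-UAS reporter; 3 nM 6-alpha-fluorotestosterone included. Reporter mRNA read 24 h post-dose by RT-PCR and capillary electrophoresis; gain of signal relative to DMSO.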
# [7] = biological target: frog Thyroid hormone Receptor alpha (TRa), thra-a (gene 397942) (UniProt P15204); assay: ATG_frTRa_XSP1: Attagene TRANS-FACTORIAL Multi-Species (XSP1) HepG2 Assay for frog Thyroid hormone Receptor alpha (TRa) (AID 2283804)
# frog Thyroid hormone Receptor alpha (TRa), thra-a (gene 397942), sequence (P15204 whole entry, looked up, the tested form may be a part): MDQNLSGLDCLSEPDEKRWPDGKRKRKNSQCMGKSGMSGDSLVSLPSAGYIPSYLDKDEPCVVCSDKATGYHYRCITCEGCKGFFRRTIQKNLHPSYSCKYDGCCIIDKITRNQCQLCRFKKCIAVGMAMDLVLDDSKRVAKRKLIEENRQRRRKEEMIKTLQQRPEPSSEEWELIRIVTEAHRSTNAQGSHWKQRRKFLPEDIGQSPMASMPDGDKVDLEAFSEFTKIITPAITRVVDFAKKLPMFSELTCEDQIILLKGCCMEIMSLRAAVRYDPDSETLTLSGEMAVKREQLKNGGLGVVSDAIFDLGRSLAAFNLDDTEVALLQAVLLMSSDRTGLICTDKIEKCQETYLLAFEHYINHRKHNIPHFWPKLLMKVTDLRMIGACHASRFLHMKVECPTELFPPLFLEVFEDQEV
# Outline: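 Reporter transcript induction, measured by RT-PCR with 6-FAM labelling and capillary electrophoresis, 24 hr after dosing transiently transfected HepG2 cells expressing a frog TRa-GAL4 fusion; medium contained 3 nM 6-alpha-fluorotestosterone; increase over DMSO scored.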
# [8] = system: turtle Thyroid Hormone Receptor, alpha (TRa), gene 101949057; assay: ATG_trTRa_XSP1: Attagene TRANS-FACTORIAL Multi-Species (XSP1) HepG2 Assay for turtle Thyroid Hormone Receptor, alpha (TRa) (AID 2283806)
# Outline: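 After 24 h chemical exposure, reporter transcripts were measured by RT-PCR with fluorescent primer extension, HpaI digestion and capillary electrophoresis. Cells were transiently transfected HepG2 expressing exogenous NR-Gal4 chimeras; medium contained 3 nM 6-alpha-fluorotestosterone; fitted upward relative to DMSO.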
# [9] = biological target: human Thyroid hormone Receptor alpha (TRa), THRA (gene 7067) (UniProt P10827); assay: ATG_hTRa_XSP1: Attagene TRANS-FACTORIAL Multi-Species (XSP1) HepG2 Assay for human Thyroid hormone Receptor alpha (TRa) (AID 2283805)
# human Thyroid hormone Receptor alpha (TRa), THRA (gene 7067), sequence (P10827 whole entry, looked up, the tested form may be a part): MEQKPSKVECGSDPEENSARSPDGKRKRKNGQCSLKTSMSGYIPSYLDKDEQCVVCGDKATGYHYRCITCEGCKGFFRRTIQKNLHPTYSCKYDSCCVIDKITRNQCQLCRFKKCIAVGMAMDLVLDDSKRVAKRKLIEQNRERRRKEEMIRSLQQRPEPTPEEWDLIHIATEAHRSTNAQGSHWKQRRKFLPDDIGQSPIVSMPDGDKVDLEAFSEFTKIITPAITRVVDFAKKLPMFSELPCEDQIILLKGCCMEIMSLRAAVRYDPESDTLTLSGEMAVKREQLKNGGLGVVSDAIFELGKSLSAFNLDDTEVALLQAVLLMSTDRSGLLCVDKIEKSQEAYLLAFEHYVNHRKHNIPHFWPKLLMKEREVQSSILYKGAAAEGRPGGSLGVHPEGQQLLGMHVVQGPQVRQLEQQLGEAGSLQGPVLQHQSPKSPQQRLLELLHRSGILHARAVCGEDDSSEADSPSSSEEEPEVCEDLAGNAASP
# Outline: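 Reporter transcripts from the human TRa-Gal4 TRANS unit quantified by RT-PCR, fluorescent labeling and capillary electrophoresis after 24 hours of chemical exposure in transfected HepG2 cells; medium contains 3 nM 6-alpha-fluorotestosterone. Positive direction fit against DMSO.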
# [10] = ATG_M_19_XSP1: Attagene TRANS-FACTORIAL Multi-Species (XSP1) HepG2 Assay for M19 Transcription Factor (Internal Marker) (AID 2283798)
# Experimental: as §1, with “receptor.ATG_M_19_XSP1” for “receptor.ATG_M_61_XSP1”, “ATG_M_19_XSP1,” for “ATG_M_61_XSP1,”, “Using a type of inducible reporter, measures of mRNA for gain-of-signal activity can be used to understand the background control at the transcription factor-level as they relate to the gene.” left out, “To generalize the intended target to other relatable targets, this assay endpoint is annotated to the background measurement intended target family, where the subfamily is internal marker.” left out
# Human liver HepG2 cells are transiently transfected with multiple reporter transcription units (MRTUs) in 6-well plates using FuGene 6 reagent (Roche; 3 ml FuGene/1 mg DNA). […] A major difference between the CIS and TRANS system is that in CIS activities of endogenous TFs are measured, whereas the TRANS assay evaluates changes in activities of exogenous, chimeric NR-Gal4 proteins. […] The fragments were purified using Qiaquick PCR columns (Qiagen), analyzed on an ABI 3130xL genetic analyzer (Applied Biosystems) with peak positions identified by using a set of X-rhodamine (ROX)-labeled MapMarker1000 molecular weight standards (BioVentures). […]
structure (smiles),measurement,setting,value
C=CCOC(Cn1ccnc1)c1ccc(Cl)cc1Cl (stereo not drawn),outcome,[1],inactive
same,outcome,[2],inactive
same,AC50,[3],100 µM (active)
same,outcome,[4],inactive
same,AC50,[5],9.81 µM (active)
same,AC50,[6],0.948 µM (active)
same,outcome,[7],inactive
CC(C)CCCCCCc1ccc(O)cc1,outcome,[1],inactive
same,outcome,[3],inactive
same,outcome,[4],inactive
same,AC50,[5],15.9 µM (active)
same,outcome,[6],inactive
same,outcome,[8],inactive
O=C(c1ccc(O)cc1O)c1ccc(O)cc1O,outcome,[1],inactive
same,outcome,[3],inactive
same,outcome,[5],inactive
same,outcome,[7],inactive
same,outcome,[9],inactive
CCCCC(CC)COC(=O)c1ccccc1C(=O)O (stereo not drawn),outcome,[1],inactive
same,outcome,[10],inactive
same,outcome,[2],inactive
same,AC50,[4],64.2 µM (active)
same,AC50,[5],13.2 µM (active)
same,AC50,[6],3.95 µM (active)
same,outcome,[8],inactive
CCCCC(CC)CN1C(=O)C2C3C=CC(C3)C2C1=O (stereo not drawn),outcome,[10],inactive
same,outcome,[2],inactive
same,AC50,[3],15.5 µM (active)
same,outcome,[4],inactive
same,AC50,[5],27.7 µM (active)
same,AC50,[6],0.845 µM (active)
CC(C)(c1ccc(O)cc1)c1ccc(O)cc1,outcome,[1],inactive
same,outcome,[5],inactive
same,outcome,[6],inactive
same,outcome,[7],inactive
same,outcome,[9],inactive
same,outcome,[8],inactive
CC(=O)S[C@@H]1CC2=CC(=O)CC[C@]2(C)[C@H]2CC[C@@]3(C)[C@@H](CC[C@@]34CCC(=O)O4)[C@H]12,outcome,[1],inactive
same,outcome,[3],inactive
same,outcome,[4],inactive
same,outcome,[5],inactive
same,AC50,[6],0.411 µM (active)
same,outcome,[7],inactive
same,outcome,[9],inactive
C#C[C@]1(O)CC[C@H]2[C@@H]3CCC4=CC(=O)CC[C@@H]4[C@H]3CC[C@@]21CC,outcome,[7],inactive
same,outcome,[8],inactive
CC1(C)C(C=C(Cl)Cl)C1C(=O)OCc1cccc(Oc2ccccc2)c1 (stereo not drawn),outcome,[10],inactive
same,outcome,[4],inactive
same,AC50,[6],1.73 µM (active)
same,outcome,[7],inactive
same,outcome,[8],inactive
Oc1ccc(C(c2ccc(O)cc2)C(Cl)(Cl)Cl)cc1,outcome,[1],inactive
same,outcome,[3],inactive
same,outcome,[4],inactive
same,outcome,[5],inactive
same,outcome,[6],inactive
same,outcome,[7],inactive
same,outcome,[8],inactive
